# Results published in PubChem BioAssay.
# Activity calls are given as the source filed them. Unless noted, no rule for the calls is given here.
# Legend:
# [1] = system: Wnt5a (protein binding on small-molecule microarray); test: Wnt5a binders on small-molecule microarray, primary screen, biophysical, 635/667 nm fluorescence (AID 1142); details: 635 nm fluorescence, higher = more signal;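 also: fluorescence read at 667 nm with signal to noise per printed feature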
# [2] = cell viability in Huh7 cells, primary screen, cytotoxicity control for HCV replication inhibitor project, CellTiter-Glo luminescence, basal, 48 h (AID 1143); details: Huh7 HCV replicon, higher = more signal, called active from +8 up or from −8 down;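 also: Huh7 hepatoma cells carrying a hepatitis C replication reporter with no stimulus; test concentration not given here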
# [3] = P. aeruginosa biofilm formation inhibitors, primary screen, PAO1 strain, BacTiter-Glo luminescence, LB-PBS (AID 1144); details: 12 h, higher = more signal
# [4] = CREB reporter modulators without forskolin, primary screen, cell-based, PC12, CRE-LacZ reporter, unstimulated (AID 1145); details: no forskolin, luminescence, 4.5 h, higher = more signal, called active from +8 up or from −8 down
# [5] = CREB reporter modulators under forskolin, primary screen, cell-based, PC12, CRE-LacZ reporter, forskolin-stimulated (AID 1146); details: luminescence, 4.5 h, higher = more signal, called active from +8 up or from −8 down;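 also: PC12 cells with 6xCRE LacZ reporter stimulated by forskolin 10 µM; beta-galactosidase reporter signal reflecting CREB driven transcription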
# [6] = molecular target: Streptavidin (Streptomyces avidinii) (UniProt P22629); test: streptavidin binders on small-molecule microarray, primary screen, artefact control for SMM compound annotation, biophysical, 635/667 nm fluorescence (AID 1147); details: streptavidin binding, higher = more signal;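 also: signal reflects streptavidin binding to arrayed compounds as a control protein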
# Streptavidin (Streptomyces avidinii), sequence (P22629 whole entry, looked up): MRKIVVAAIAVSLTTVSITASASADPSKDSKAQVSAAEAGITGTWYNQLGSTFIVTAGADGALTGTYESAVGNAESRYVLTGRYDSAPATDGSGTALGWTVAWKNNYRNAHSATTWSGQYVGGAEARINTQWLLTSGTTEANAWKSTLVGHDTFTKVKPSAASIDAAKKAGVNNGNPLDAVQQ
# [7] = small-molecule binders of probe aInhba, primary screen, biochemical, small-molecule microarray, 635/667 nm fluorescence (AID 1148); details: higher = more signal;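 also: score merges 667nm spot fluorescence with signal-to-noise for antibody binding to printed compounds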
# Torsin-1A (Homo sapiens) [8] = molecular target: Torsin-1A (Homo sapiens) (UniProt O14656); test: torsin A binders from cell lysate, primary screen, small-molecule microarray, wild-type, 635/667 nm (AID 1149); details: COS7 hTOR1A-WT lysate, 635 nm fluorescence, higher = more signal
# Torsin-1A (Homo sapiens), sequence (O14656 whole entry, looked up): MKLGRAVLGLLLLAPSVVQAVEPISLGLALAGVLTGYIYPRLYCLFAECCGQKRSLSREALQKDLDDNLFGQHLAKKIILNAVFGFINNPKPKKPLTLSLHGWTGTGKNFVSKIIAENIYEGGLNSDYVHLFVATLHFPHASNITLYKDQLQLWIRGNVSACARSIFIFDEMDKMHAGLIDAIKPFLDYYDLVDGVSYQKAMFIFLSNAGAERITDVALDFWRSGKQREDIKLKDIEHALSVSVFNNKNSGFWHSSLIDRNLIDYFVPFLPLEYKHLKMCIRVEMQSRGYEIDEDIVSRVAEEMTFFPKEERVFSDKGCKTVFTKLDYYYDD
# Torsin-1A (Homo sapiens) [9] = molecular target: Torsin-1A (Homo sapiens) (UniProt O14656); test: small-molecule binders of mutant TOR1A in lysate, primary screen, cell lysate, small-molecule microarray, COS7 lysate, 635/667 nm fluorescence (AID 1150); details: COS7 hTOR1A mutant lysate, 635 nm fluorescence, higher = more signal;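 also: score pools 667 nm emission and signal to noise measuring lysate protein binding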
# [10] = system: Sonic hedgehog protein (Shh); test: small-molecule binders of Shh protein, primary screen, biochemical, small-molecule microarray, 635/667 nm fluorescence (AID 1151); details: small-molecule microarray binding, 635 nm fluorescence; higher = more signal;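 also: Shh protein binding to compounds spotted on small-molecule microarray slides; score combines spot fluorescence intensity with signal-to-noise across triplicate slides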
# [11] = E. coli DRC41 culture turbidity changes, primary screen, E. coli filamentation inducer project, strain DRC41, OD650, 48 h (AID 1152);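 also: E. coli MC1000 strain DRC41 lacking acrAB efflux pump and sulA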; details: E. coli DRC41 (acrAB sulA), higher = more signal, called active from +8 up or from −8 down
# [12] = small-molecule binders of probe aLefty1, primary screen, biochemical, small-molecule microarray, 635/667 nm fluorescence (AID 1153); details: higher = more signal;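 also: score merges spot fluorescence with signal-to-noise ratio from the scanned slide images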
# [13] = PSAC antagonists in infected red cells, primary screen, cell-based, P. falciparum Indochina, OD700, 1 h (AID 1154); details: P. falciparum Indochina infected RBC osmotic lysis, higher = more signal, called active from +8 up or from −8 down
# [14] = PSAC antagonists in infected red cells, primary screen, cell-based, P. falciparum Indochina, OD700, 2 h (AID 1155);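 also: lysis reports solute entry through the parasite surface anion channel PSAC; channel blockers reduce lysis of infected cells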; details: P. falciparum Indochina infected erythrocytes, osmotic lysis OD700; higher = more signal, called active from +8 up or from −8 down
# [15] = osmotic lysis modulators in infected erythrocytes, primary screen, PSAC antagonist project, cell-based, P. falciparum Indochina, OD700, 3 h (AID 1156); details: higher = more signal, called active from +8 up or from −8 down
# [16] = PSAC antagonists in infected red cells, primary screen, cell-based, P. falciparum Indochina, OD700, 18 h (AID 1157); details: P. falciparum Indochina infected erythrocytes, osmotic lysis OD700, 18 h; higher = more signal, called active from +8 up or from −8 down
# [17] = modulators of S6 phosphorylation in cells, primary screen, cell-based, A549, cytoblot, luminescence, serum-stimulated (AID 1158); details: A549 phospho-S6 cytoblot, 5 h, higher = more signal;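 also: serum-stimulated A549 lung adenocarcinoma cells; signal is phosphorylated S6 detected by cytoblot immunostaining with HRP secondary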
# [18] = molecular target: NADPH oxidase 2 (Homo sapiens) (UniProt P04839); test: NOX2-dependent H2O2 signal modulators, primary screen, NOX inhibitor project, cell-based, HEK293-NOX2, PMA-stimulated, Amplex Red fluorescence (AID 1159); details: 45 min, higher = more signal, called active from +8 up or from −8 down; also: test concentration not given here
# NADPH oxidase 2 (Homo sapiens), sequence (P04839 whole entry, looked up): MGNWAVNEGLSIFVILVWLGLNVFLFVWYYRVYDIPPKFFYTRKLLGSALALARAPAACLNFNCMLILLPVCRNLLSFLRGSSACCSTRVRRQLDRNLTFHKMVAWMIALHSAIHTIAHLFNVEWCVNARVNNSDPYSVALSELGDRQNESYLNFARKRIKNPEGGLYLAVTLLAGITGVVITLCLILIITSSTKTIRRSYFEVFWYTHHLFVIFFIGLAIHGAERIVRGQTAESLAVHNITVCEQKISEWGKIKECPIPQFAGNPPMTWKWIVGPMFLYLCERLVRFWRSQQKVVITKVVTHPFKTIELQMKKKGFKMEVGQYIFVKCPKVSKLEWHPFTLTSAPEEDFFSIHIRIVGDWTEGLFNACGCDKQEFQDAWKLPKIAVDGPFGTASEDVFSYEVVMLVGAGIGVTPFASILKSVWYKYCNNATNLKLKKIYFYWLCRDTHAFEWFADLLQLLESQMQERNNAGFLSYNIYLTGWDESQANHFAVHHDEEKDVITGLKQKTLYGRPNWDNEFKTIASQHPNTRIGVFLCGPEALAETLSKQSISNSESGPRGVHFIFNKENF
# [19] = molecular target: NADPH oxidase 4 (Homo sapiens) (UniProt Q9NPH5); test: NOX4-dependent H2O2 signal modulators, primary screen, NOX inhibitor project, cell-based, HEK293-NOX4, tetracycline-induced, Amplex Red fluorescence (AID 1160); details: 45 min, higher = more signal, called active from +8 up or from −8 down
# NADPH oxidase 4 (Homo sapiens), sequence (Q9NPH5 whole entry, looked up): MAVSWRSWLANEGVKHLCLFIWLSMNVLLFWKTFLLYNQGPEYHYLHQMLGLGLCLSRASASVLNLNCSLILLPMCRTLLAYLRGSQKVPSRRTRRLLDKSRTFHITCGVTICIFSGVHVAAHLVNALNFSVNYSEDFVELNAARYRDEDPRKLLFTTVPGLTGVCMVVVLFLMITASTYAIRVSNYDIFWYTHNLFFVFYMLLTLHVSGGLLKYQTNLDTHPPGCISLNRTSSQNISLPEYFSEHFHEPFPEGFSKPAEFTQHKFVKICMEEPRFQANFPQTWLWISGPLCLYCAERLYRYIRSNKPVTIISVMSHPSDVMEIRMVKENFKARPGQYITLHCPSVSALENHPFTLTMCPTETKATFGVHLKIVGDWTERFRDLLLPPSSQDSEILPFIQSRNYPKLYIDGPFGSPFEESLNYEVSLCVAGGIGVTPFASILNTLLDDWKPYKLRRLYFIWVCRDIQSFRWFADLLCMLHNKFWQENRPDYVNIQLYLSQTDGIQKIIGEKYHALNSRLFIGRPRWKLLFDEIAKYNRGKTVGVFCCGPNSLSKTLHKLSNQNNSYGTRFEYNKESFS
# [20] = molecular target: NADPH oxidase 5 (Homo sapiens) (UniProt Q96PH1); test: NOX5-dependent H2O2 signal modulators, primary screen, NOX inhibitor project, cell-based, HEK293-NOX5, Amplex Red fluorescence (AID 1161); details: HEK293-NOX5, ionomycin, 45 min, higher = more signal
# NADPH oxidase 5 (Homo sapiens), sequence (Q96PH1 whole entry, looked up): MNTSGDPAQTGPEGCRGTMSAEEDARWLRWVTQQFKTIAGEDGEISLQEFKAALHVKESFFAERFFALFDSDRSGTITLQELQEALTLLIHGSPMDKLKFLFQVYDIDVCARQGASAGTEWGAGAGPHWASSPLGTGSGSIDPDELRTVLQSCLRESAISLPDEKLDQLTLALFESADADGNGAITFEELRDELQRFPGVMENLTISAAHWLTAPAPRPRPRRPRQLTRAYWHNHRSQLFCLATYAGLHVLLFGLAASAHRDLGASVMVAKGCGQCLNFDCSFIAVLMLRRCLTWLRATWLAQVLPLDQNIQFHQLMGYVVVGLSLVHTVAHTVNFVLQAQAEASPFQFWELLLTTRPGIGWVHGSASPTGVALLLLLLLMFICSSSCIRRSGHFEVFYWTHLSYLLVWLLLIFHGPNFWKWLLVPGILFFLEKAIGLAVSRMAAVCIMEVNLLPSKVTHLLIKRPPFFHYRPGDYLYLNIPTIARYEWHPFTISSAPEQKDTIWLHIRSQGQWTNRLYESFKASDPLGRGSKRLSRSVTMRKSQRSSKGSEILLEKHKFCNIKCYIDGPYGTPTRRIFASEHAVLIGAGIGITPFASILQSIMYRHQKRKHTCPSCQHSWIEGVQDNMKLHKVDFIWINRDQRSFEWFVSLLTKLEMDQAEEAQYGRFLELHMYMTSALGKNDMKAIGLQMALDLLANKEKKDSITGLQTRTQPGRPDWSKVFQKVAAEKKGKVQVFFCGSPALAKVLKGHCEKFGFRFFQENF
Structure (SMILES),composite z-score [1],z-score [2],z-score [3],z-score [4],z-score [5],composite z-score [6],composite z-score [7],composite z-score (Torsin-1A (Homo sapiens) [8]),composite z-score (Torsin-1A (Homo sapiens) [9]),composite z-score [10],z-score [11],composite z-score [12],z-score [13],z-score [14],z-score [15],z-score [16],z-score [17],z-score [18],z-score [19],z-score [20]
CC(c1ccccc1)C(O)C1C=CC2C(=O)N(c3ccccc3)C(=O)C2N1Nc1ccccc1 (stereo not given),0.821,-3.13 (inactive),-0.626 (inactive),0.246 (inactive),0.379 (inactive),1.67,0.0906,0.524,1.07,0.843,-1.08 (inactive),1.05,4.6 (inactive),0.386 (inactive),2.47 (inactive),-1.35 (inactive),1.95,-3.18 (inactive),-4.79 (inactive),-5.54
CCOC(=O)[C@H]1C/C=C/C[C@H](C(=O)OCC)C(=O)O[C@H]2[C@@H](OC)O[C@H](CO)[C@@H](OC(=O)c3ccc(Br)cc3)[C@@H]2OC1=O,0.168,-3.02 (inactive),-0.79 (inactive),0.342 (inactive),-0.0314 (inactive),-0.0923,0.0464,0.441,-0.15,0.473,-0.365 (inactive),-0.0349,2.35 (inactive),1.54 (inactive),-0.128 (inactive),0.877 (inactive),0.0379,-1.81 (inactive),-0.145 (inactive),-1.24
CCCCC(=C=CC[C@H](O)c1cccc(OCCO)c1)C[C@H](O)c1ccccn1,0.11,-2.42 (inactive),-0.478 (inactive),0.685 (inactive),-0.738 (inactive),0.329,-0.101,0.147,0.704,0.577,1.81 (inactive),-0.272,13.6 (active),0.938 (inactive),1.09 (inactive),-0.676 (inactive),1.54,-1.12 (inactive),-0.337 (inactive),-1.75
COCCOC(=O)N1C(=O)[C@@]2(c3cc(C#Cc4ccc(OC)cc4)ccc31)[C@H](c1ccc(O)cc1)N1[C@H](c3ccccc3)[C@H](c3ccccc3)OC(=O)[C@H]1[C@@H]2C(=O)Nc1nc2ccccc2s1,0.169,-1.07 (inactive),-0.155 (inactive),0.182 (inactive),-0.0609 (inactive),0.302,-0.11,0.277,0.226,1.76,-1.12 (inactive),0.269,1.41 (inactive),0.616 (inactive),-1.14 (inactive),1.01 (inactive),0.263,1.95 (inactive),0.183 (inactive),-0.164
COC(=O)[C@@]1(Cc2ccccc2)[C@H]2c3cc(C(=O)N4CCCC4)n(Cc4ccc(O)c(OC)c4)c3C[C@H]2CN1C(=O)c1ccccc1,0.343,-2.34 (inactive),0.633 (inactive),2.5 (inactive),0.333 (inactive),0.211,0.198,-0.0034,0.0381,-1.39,-1.64 (inactive),0.0147,3.85 (inactive),0.496 (inactive),0.393 (inactive),0.618 (inactive),-0.347,-2.57 (inactive),-6.07 (inactive),-3.82
COCCOC(=O)N1C(=O)[C@@]2(c3cc(C#CC4=CCCCC4)ccc31)[C@H](c1ccc(OCCO)cc1)N1[C@H](c3ccccc3)[C@H](c3ccccc3)OC(=O)[C@H]1[C@@H]2C(=O)N1CCc2cc(OC)c(OC)cc2C1,0.687,-0.496 (inactive),-0.536 (inactive),-0.258 (inactive),-0.513 (inactive),0.606,0.346,0.359,1.17,1.32,1.8 (inactive),0.26,3.15 (inactive),2.02 (inactive),0.817 (inactive),1.13 (inactive),0.0337,0.711 (inactive),0.842 (inactive),1.43
C=CCN(Cc1ccccc1)C(=O)C(c1cccs1)N(C(=O)/C=C\C(=O)O)c1ccc(CCOCCO)cc1 (stereo not given),-0.913,-0.0564 (inactive),-1.75 (inactive),-0.0737 (inactive),-0.771 (inactive),-1.82,-0.133,-2.08,-2.48,-0.595,1.61 (inactive),-0.0538,1.51 (inactive),-0.707 (inactive),0.189 (inactive),-1.04 (inactive),1.77,-0.108 (inactive),-0.821 (inactive),-0.58
CCOC(=O)C1=CC[C@@H](c2ccc(C(F)(F)F)cc2)N(S(=O)(=O)c2ccc(C)cc2)[C@H]1c1ccccc1,0.328,-4.89 (inactive),1.43 (inactive),0.986 (inactive),-0.052 (inactive),1.5,0.316,0.504,0.658,0.0252,-0.734 (inactive),0.373,1.62 (inactive),1.61 (inactive),0.84 (inactive),0.828 (inactive),-0.356,0.803 (inactive),-0.658 (inactive),-0.601
CCN(CC)c1ccc(N2CC=CC34O[C@@H]5/C=C\CCC(C)OC(=O)C5[C@H]3C(=O)N(CCCCCO)[C@@H]4C2=O)cc1 (stereo not given in full),-0.408,0.16 (inactive),1.24 (inactive),1.16 (inactive),-0.418 (inactive),-1.1,-0.016,-1.47,-1.59,-0.0874,-0.0949 (inactive),-0.147,-0.062 (inactive),-0.928 (inactive),-0.356 (inactive),-0.427 (inactive),0.414,-0.0453 (inactive),-0.419 (inactive),0.779
